Inconclusive results are not listed. Where a call stands in place of a potency, no number is given. Active and inactive are the calls of the source. Calls come from the whole dose curve; as a rule, active = well fitted cell-killing curve with a large enough effect; inconclusive = small, poorly fitted or top-dose-only effect; inactive = flat fitted curve, though single readings scatter.
Tests used:
[1] = Cell Viability - LYMP2-013 (AID 970); note: nearly all actives have a fitted effect of over 55% in size
Outline: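 Human lymphoblastoid cells, 2500/well, were preincubated 5 hr at 37 C, then treated with compounds for 24 hr at 37 C in complete medium. Intracellular ATP was read by CellTiter-Glo luminescence; AC50 from Hill-equation fits of concentration-response data.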

[2] = Cell Viability - LYMP2-017 (AID 972); note: nearly all actives have a fitted effect of over 55% in size
Outline: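 Human lymphoblastoid cells (2500/well) were seeded in complete medium, held 5 hr at 37 C, then exposed to compounds for 24 hr at 37 C. Intracellular ATP was read by CellTiter-Glo luminescence after 30 min at room temperature, with AC50 values from Hill-equation fits.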

[3] = Cell Viability - LYMP2-021 (AID 974);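 note: compound exposure lasts 24 hours at 37 °C; nearly all actives have a fitted effect of over 55% in size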
Outline: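 Human lymphoblastoid cells (2500/well) were preincubated 5 hr at 37 C, then exposed to compounds for 24 hr at 37 C in complete medium. Intracellular ATP was read by CellTiter-Glo luminescence; AC50 came from Hill-equation fits of concentration-response data.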

[4] = Cell Viability - LYMP2-023 (AID 975); note: nearly all actives have a fitted effect of over 55% in size
Outline: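 Human lymphoblastoid cells (2500/well) were preincubated 5 hr at 37 C, then exposed to compounds for 24 hr at 37 C in complete medium. Cellular ATP was read by CellTiter-Glo luminescence, and AC50 came from Hill-equation fits.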

[5] = Cell Viability - LYMP2-002 (AID 977)
Outline: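 Luminescent ATP readout (CellTiter-Glo, 30 min room temperature) after 24 h compound exposure at 37 C of a human lymphoblastoid line, 2500 cells/well. AC50 values derived by standard Hill fitting of qHTS concentration-response data.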

[6] = Cell Viability - LYMP2-006 (AID 978); note: nearly all actives have a fitted effect of over 60% in size
Outline: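 Human lymphoblastoid cells (LYMP2-006), 2500/well in complete medium, were treated with compound for 24 hr at 37 C. Cellular ATP was read by CellTiter-Glo luminescence after 30 min, and AC50 values came from Hill-equation fits of concentration-response data.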

[7] = Cell Viability - LYMP2-007 (AID 979);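 note: cells exposed to compound for 24 h before reading; nearly all actives have a fitted effect of over 60% in size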
Outline: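 Human lymphoblastoid cells (2500/well) were plated in complete medium, incubated 5 hr at 37 C, then exposed to compounds for 24 hr at 37 C. Intracellular ATP was read by CellTiter-Glo luminescence after 30 min at room temperature; AC50 from Hill fits.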

[8] = Cell Viability - LYMP2-008 (AID 980); note: nearly all actives have a fitted effect of over 60% in size
Outline: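 Human lymphoblastoid cells (2500/well) were plated, held 5 hr at 37 C, then exposed to compounds for 24 hr at 37 C in complete medium. Intracellular ATP was read by CellTiter-Glo luminescence; AC50 from Hill-fitted concentration-response.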

[9] = Cell Viability - LYMP2-010 (AID 981); note: nearly all actives have a fitted effect of over 55% in size
Outline: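 Human lymphoblastoid LYMP2-010 cells (2500/well) were preincubated 5 hr at 37 C, then exposed to compounds for 24 hr at 37 C in complete medium. Intracellular ATP was measured by CellTiter-Glo luminescence after 30 min at room temperature; AC50 from Hill-fitted concentration-response.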

[10] = Cell Viability - LYMP2-025 (AID 976)
Outline: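 Human lymphoblastoid LYMP2-025 cells (2500/well) were pre-incubated 5 hr at 37 C, then treated with compounds for 24 hr at 37 C in complete medium. Viability was read as intracellular ATP by CellTiter-Glo luminescence; AC50 from Hill fits.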
Potency is the fitted concentration of half-maximal effect.

Structure (SMILES) | Potency [1] | Potency [2] | Potency [3] | Potency [4] | Potency [5] | Potency [6] | Potency [7] | Potency [8] | Potency [9] | Potency [10]
Cc1ccccc1 | inactive | inactive | inactive | inactive | inactive | inactive | inactive | inactive | inactive | 
O=S(=O)(O)O | inactive | inactive | inactive | inactive | inactive | inactive | inactive | inactive | inactive | inactive
CC(C)(C)NC(=O)[C@@H]1C[C@@H]2CCCC[C@@H]2CN1C[C@@H](O)[C@H](Cc1ccccc1)NC(=O)[C@H](CC(N)=O)NC(=O)c1ccc2ccccc2n1 |  |  |  |  |  |  |  | 50.1 µM (active) | 50.1 µM (active) | inactive
CC(O)CO (centres undefined) | inactive | inactive | inactive | inactive | inactive | inactive | inactive | inactive | inactive | inactive
CC1=C2[C@@H]([C@H](C)CC[C@H]2/C=C(\C)C(=O)O)[C@H](O)C1 | inactive | inactive | inactive | inactive | inactive | inactive | inactive | inactive | inactive | inactive
CCOc1ccc2c(c1)C(C)=CC(C)(C)N2 | inactive | inactive | inactive | inactive | inactive | inactive | inactive | inactive |  | inactive
Nc1ccn([C@H]2CS[C@@H](CO)O2)c(=O)n1 | inactive | inactive | inactive | inactive | inactive | inactive | inactive | inactive | inactive | inactive
CCOC(C)=O | inactive | inactive | inactive | inactive | inactive | inactive | inactive | inactive | inactive | inactive
CC(C)=O | inactive | inactive | inactive | inactive | inactive | inactive | inactive | inactive | inactive | inactive
CCCCCCCC/C=C\CCCCCCCC(=O)O | inactive | inactive | inactive | inactive | inactive | inactive | inactive | inactive | inactive | inactive
CCCCCCCC(=O)O | inactive | inactive | inactive | inactive | inactive | inactive | inactive | inactive | inactive | inactive
CC1=C(/C=C/C(C)=C/C=C/C(C)=C/CO)C(C)(C)CCC1 |  |  |  |  | inactive | inactive |  |  | 50.1 µM (active) | inactive
O=CCCCC=O | 20 µM (active) | 20 µM (active) | 15.8 µM (active) | 25.1 µM (active) | 31.6 µM (active) | 25.1 µM (active) | 20 µM (active) | 25.1 µM (active) | 20 µM (active) | 39.8 µM (active)
CCCCC/C=C\C/C=C\CCCCCCCC(=O)O | inactive | inactive | inactive | inactive | inactive | inactive | inactive | inactive |  | inactive
IC(I)I | inactive | inactive | inactive | inactive | inactive | inactive | inactive | inactive | inactive | inactive
O=C(O)CCC(=O)C(=O)O | inactive | inactive | inactive | inactive | inactive | inactive | inactive | inactive | inactive | inactive
